Test results reported in PubChem BioAssay (NCI).
Where “and” joins values, the source holds several entries; their conditions need not be identical. Equal entries are not always repeated. The panel holds about 79,000 compounds, 15% with a hit somewhere; the sample as a whole holds those more often. Values without a mark were called inactive. Calls of active or inactive are those of the source. No stated cut-off is given here; in the data, active means growth inhibition above about 70%; inactive means the rest. Where a SMILES comes first, the peptide text is derived from it.

Columns and labels:
[1] = NCI Yeast Anticancer Drug Screen. Data for the rad50 strain (AID 155);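 further: 0% = growth of vehicle-only cultures of the same strain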; conditions: S. cerevisiae rad50 strain growth inhibition, hits give high values; at 50.0 µM unless noted
Outline: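 Compounds were tested on a yeast strain with an engineered DNA damage repair alteration; the reported value is growth inhibition normalised to vehicle treatment.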

[2] = NCI Yeast Anticancer Drug Screen. Data for the mec2-1 strain (AID 157); conditions: S. cerevisiae mec2-1 strain, hits give high values; at 50.0 µM unless noted
Outline: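 Mutant yeast (mec2-1) grown with compound; growth inhibition relative to vehicle control reported.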

[3] = NCI Yeast Anticancer Drug Screen. Data for the sgs1 mgt1 strain (AID 161);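 further: 0% = growth of cultures given vehicle only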; conditions: S. cerevisiae sgs1 mgt1 strain, hits give high values; at 50.0 µM unless noted
Outline: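 This yeast growth screen uses a strain with defined DNA-repair lesions; compound-treated growth is compared with vehicle-treated growth.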

[4] = NCI Yeast Anticancer Drug Screen. Data for the cln2 rad14 strain (AID 165);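 further: 0% = growth equal to vehicle treated cultures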; conditions: S. cerevisiae cln2 rad14 strain, hits give high values; at 50.0 µM unless noted
Outline: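 Readout is yeast growth inhibition versus vehicle-treated controls, using a strain with cln2 and rad14 alterations exposed to compound.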

[5] = NCI Yeast Anticancer Drug Screen. Data for the bub3 strain (AID 167); conditions: S. cerevisiae bub3 mutant strain, hits give high values; at 50.0 µM unless noted
Outline: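 Growth of a checkpoint-deficient yeast mutant is measured after compound exposure. Values represent inhibition relative to vehicle.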

[6] = NCI Yeast Anticancer Drug Screen. Data for the mlh1 rad18 strain (AID 175); conditions: S. cerevisiae mlh1 rad18 strain growth inhibition, hits give high values; at 50.0 µM unless noted
Outline: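 Genetically defined yeast (DNA repair-deficient) exposed to compounds; growth inhibition determined relative to vehicle.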

SMILES | growth inhibition [1] | growth inhibition [2] | growth inhibition [3] | growth inhibition [4] | growth inhibition [5] | growth inhibition [6]
OCCCCCSc1ccccc1 | 17.4% | 4.35% | 7.95% | 1.95% | -11.1% | 7.3%
O=C(c1ccccc1)N1CCC(Nc2nccs2)O1 (stereo unspecified) | -37.4% | -26.1% | -11.4% | -9.75% | -8.15% | -2.35%
O=S(=O)(N/N=C/c1cccc(Cl)c1Cl)c1ccccc1 | 9.3% | 3% | 4.4% | -37.6% | 3.5% | 21.5%
OC1(C2NCCc3ccccc32)CCN(CCc2ccccc2)CC1 (stereo unspecified) | 21.8% | 10.7% | 25.5% | 20.2% | 2.95% | 8.9%
C=C1N(C=O)C(C)(C)N(O)C1(C)C | 16.7% | 15.7% | 15.6% | 28.1% | 12.2% | 10.9%
CN(C)C(=S)Oc1ccc(-c2c(-c3ccccc3)oc3ccc4ccccc4c23)cc1 | 28.2% | -4.05% | 7.95% | 10.8% | -0.1% | 9.4%
CCOC(=O)c1c(-c2ccc([N+](=O)[O-])cc2)cn(-c2ccc(OC)cc2)c1C | 13.2% | 7.1% | 12.4% | 4.35% | -0.65% | 1%
CCC1CN2CCc3cc(OC)c(OC)cc3C2CC1=O (stereo unspecified) | -11.3% | -5.4% | -8.65% | -2.65% | 1.15% | -22.1%
NCC(=O)NC(Cc1c[nH]c2ccccc12)C(=O)O (stereo unspecified) | 7.85% and -4.8% | -4.65% and 1.4% | 7.45% and -7.4% | -0.8% and 13.8% | 26.8% and -10% | -0.75% and -5.4%
COc1cc(C2c3cc4c(c(OC5OC(CO)C(O)C5O)c3CC3COC(=O)C32)OCO4)cc(OC)c1OC (stereo unspecified) | 34.4% | 6.65% | 17.9% | 19.9% | -0.95% | 5.7%
CC1(C)OC1CS(=O)c1ccccc1 (stereo unspecified) | -6.1% | -5.4% | -14.5% | -17.4% | 5.5% | -42.8%
COc1c2c(c(OC)c3c(=O)cc(C/C(=N/NC(=O)C[n+]4ccccc4)C(=O)Nc4cc(C)ccc4C)oc13)OCO2 | -13.4% | -6.65% | -18.1% | 5.6% | -3.15% | -0.3%
Cc1nc(Nc2nc3ccccc3[nH]2)[nH]c(=O)c1CCO | 9.6% | 5.4% | -7.3% | 21.9% | 15.8% | -6.45%
OC(CN1CCCC2CCCCC21)c1cc2c(c3ccccc13)CCCC2 (stereo unspecified) | 98.2% (active) | 96.7% (active) | 99.5% (active) | 93.7% (active) | 98.5% (active) | 99.5% (active)
Cc1cnc(N)cn1 (tested in a mixture with another compound) | -0.05% | -6% | 1.1% | -52.2% | 3.4% | 8.1%
CN(Cc1ccccc1)C(=O)Nc1ccc(Cl)c(Cl)c1 | 95.8% (active) | 99% (active) | 99% (active) | 97.1% (active) | 97.7% (active) | 98.5% (active)
CC(C)(C)SC(=S)SCC(=O)c1ccc(F)cc1 | 4.35% | -36.4% | 8.65% | -10.4% | -1.65% | 1.5%
CC1CC(NC(=S)N(C)C)CC(C)(C)C1 (stereo unspecified) | 6.9% | 3.65% | 18.8% | -10.8% | 47.9% | 3.55%
O=CNC1c2ccccc2CCc2ccccc21 | -1.15% | -12.9% | -11.4% | -2.45% | -22.6% | -5.85%
O=Cc1ccc(N2CCOCC2)cc1 | 9.2% | -2.1% | -11.2% | -29.6% | -18.9% | 1.95%
Nc1[nH]c(=O)[nH]c(=O)c1[N+](=O)[O-] | 5.4% | -6.8% | -7.1% | -8.5% | -9.35% | -3.15%

SMILES | growth inhibition [1] | growth inhibition [2] | growth inhibition [3] | growth inhibition [4] | growth inhibition [5] | growth inhibition [6]
CCCC(=O)OC1CC(n2cc(F)c(=O)[nH]c2=O)OC1CO (stereo unspecified) | 8.6% | 0.45% | 11.6% | 2.55% | 7.85% | -28.6%
Cc1cc(N(CCC#N)CCC#N)ccc1/C=C1/CN(N2C(=O)/C(=C/c3ccc(N(CCC#N)CCC#N)cc3C)N=C2c2ccccc2)C(c2ccccc2)=N1 | -2.7% | -25.4% | -22.6% | 5.6% | -28.8% | -11.1%
COC(=O)c1cc(NC(=O)Nc2cc(C(F)(F)F)ccc2Cl)cc(C(=O)OC)c1 | -24.2% | -32% | -9.65% | -22.9% | -0.55% | -38.2%
Cc1cccc(NC(=O)Nc2ccccc2F)n1 | -2.7% | 5.65% | -8.95% | -26.9% | -6.95% | -12.1%
NC(Cc1ccccc1)C(=O)NC(Cc1ccccc1)C(=O)O (stereo not drawn) (H-Phe-Phe-OH; configuration not given here) | 19.6% and 11.1% | -0.8% and -19.4% | 12.6% and -2.9% | -16.1% and -19.3% | 6.2% and 4.05% | 1.6% and 7.7%
C/C=C/C(=O)Nc1cccc(OC(=O)NC(C)(C)C)c1 | 9.2% | 13.1% | 3.55% | -2% | 18% | 1.65%
CCN(CC)CC(=O)Nc1ccc2c(c1)C(=O)c1ccc(NC(=O)CN(CC)CC)cc1C2=O | 22.1% | 8% | -4.5% | 16.4% | -1.2% | -8%
O=C(O)c1c(O)cc(=O)oc1-c1ccc(Cl)cc1 | 10.8% | 0.9% | 3.75% | 4% | – | 4.75%
CCN(CC)C(=O)c1c(Cl)cc(N(CC)CC)oc1=O | -21.7% | -11.8% | -42% | -23.5% | – | -54.5%
CCCOCC[N+](C)(C)C | 1.65% | -21.9% | 8.65% | -34.5% | -8.9% | -8.9%
CCCCCCC(=O)C/C(CCC(=O)N(Cc1ccccc1)Cc1ccccc1)=N\Nc1ccc([N+](=O)[O-])cc1[N+](=O)[O-] | 12.8% | 16.1% | -13.3% | 27.4% | – | -20.5%
CCCCCCCCCCCC(O)C(C)(C)C (stereo unspecified) | 23.7% | 10.1% | -12.6% | -39.2% | – | 10.3%
COC(=O)CCc1ccco1 | 10.6% | -10% | 3.4% | 2.5% | – | 12.7%
O=C(O)c1c[nH]c2cc(OCc3ccc4ccccc4c3)ccc2c1=O | 20.2% | 2.55% | -11.3% | -2.05% | -3.05% | 6.55%
CC(=O)N(C(=O)CC(=O)NNCc1ccccc1Cl)c1ccc(Cl)cc1 | -11.4% | -14.2% | -19.6% | -11.4% | – | 6.3%
O=C(c1ccccc1)C(c1ccccc1)C(Cl)c1ccccc1 (stereo unspecified) | 21.4% | 30.8% | 31.4% | 3% | -3.2% | 19%
CNC(=O)C1C(=O)NC(=O)C1=C1CCCC1 (stereo unspecified) | 11.2% | -1.1% | 4.8% | -58.8% | – | -14.6%
CCOc1ccc(OCC)c(NC=O)c1 | -9% | -20.1% | -6.75% | 8.4% | – | 2.95%
CN1c2ccccc2C2CCCCC21 (stereo unspecified) | 11.6% | 9.7% | 2.15% | -20.2% | – | 4.25%
CCN(CC)C(=S)Oc1cc(Cl)c(Cl)cc1Cl | -5.45% | 3.8% | -5.2% | -2.55% | – | 21.2%
Cn1nnn(Cc2ccccc2)/c1=N/C(=S)Nc1ccccc1 | -11.6% | -6.75% | -4.05% | -7.45% | – | -21.4%
